# Laboratory results from PubChem BioAssay (NCATS).
# Results filed as inconclusive are left out. Unmarked numbers belong to inactive results. The source made the active and inactive calls. Calls come from the whole dose curve; as a rule, active = well fitted inhibition curve with a large enough effect; inconclusive = small, poorly fitted or top-dose-only effect; inactive = no such curve, though single readings can be large or run the other way.
# Target: Rap guanine nucleotide exchange factor 4 (Homo sapiens) (UniProt Q8WZA2)
# Assay: Confirmatory qHTS for antagonist of cAMP-regulated guanine nucleotide exchange factor 4 (EPAC2) (AID 1645885); note: nearly all actives have a fitted effect of over 25% in size
# Settings: EPAC2 Rap1B-BODIPY-GDP exchange fluorescence, biochemical; series mostly up to 12.7 µM; activity change, negative = inhibition: at the top concentration
# % is set by controls: 0 for no effect and ±100 for the full control effect; potency is the fitted concentration of half-maximal effect.
# Rap guanine nucleotide exchange factor 4 (Homo sapiens), sequence (Q8WZA2 whole entry, looked up): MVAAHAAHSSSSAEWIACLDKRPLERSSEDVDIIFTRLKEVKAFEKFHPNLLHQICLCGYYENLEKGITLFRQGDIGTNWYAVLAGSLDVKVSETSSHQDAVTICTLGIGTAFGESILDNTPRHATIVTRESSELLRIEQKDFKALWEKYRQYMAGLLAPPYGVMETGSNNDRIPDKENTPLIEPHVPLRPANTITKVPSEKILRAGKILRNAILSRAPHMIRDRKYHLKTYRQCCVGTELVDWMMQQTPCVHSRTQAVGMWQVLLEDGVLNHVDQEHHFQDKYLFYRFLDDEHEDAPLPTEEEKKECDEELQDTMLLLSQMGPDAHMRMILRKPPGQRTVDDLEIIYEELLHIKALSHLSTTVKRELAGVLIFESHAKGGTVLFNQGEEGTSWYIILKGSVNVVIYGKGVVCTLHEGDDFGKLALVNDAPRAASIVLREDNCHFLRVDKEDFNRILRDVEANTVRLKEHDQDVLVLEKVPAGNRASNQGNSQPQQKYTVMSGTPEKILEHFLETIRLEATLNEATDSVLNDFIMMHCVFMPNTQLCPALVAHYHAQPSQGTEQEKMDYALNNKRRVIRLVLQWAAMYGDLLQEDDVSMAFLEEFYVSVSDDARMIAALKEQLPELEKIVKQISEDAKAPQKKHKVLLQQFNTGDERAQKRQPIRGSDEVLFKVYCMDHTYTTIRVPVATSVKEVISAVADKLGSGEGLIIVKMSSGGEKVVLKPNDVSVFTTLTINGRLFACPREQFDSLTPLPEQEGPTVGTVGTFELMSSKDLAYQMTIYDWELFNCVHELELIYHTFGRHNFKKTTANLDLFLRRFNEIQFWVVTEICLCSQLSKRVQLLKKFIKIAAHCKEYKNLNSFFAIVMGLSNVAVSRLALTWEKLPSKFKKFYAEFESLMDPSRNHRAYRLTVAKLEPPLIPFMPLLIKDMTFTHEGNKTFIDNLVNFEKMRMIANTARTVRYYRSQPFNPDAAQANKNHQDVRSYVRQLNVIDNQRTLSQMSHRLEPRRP
Compound,"activity change, negative = inhibition",Potency,outcome
CCN(CC)C(=S)Oc1c(Cl)cccc1Cl,-7.9%,,
O=C1CSC2(C(=O)N(Cc3cccc(C(F)(F)F)c3)c3ccccc32)N1c1ccc(F)c(F)c1 (configuration not stated),6.84%,,
O=c1oc2ccccc2nc1/C=C(O)/C=C\c1ccccc1,-6.23%,,
Cc1cccn2c(=O)cc(CSc3nnc(NC(=O)COc4ccccc4)s3)nc12,1.52%,,
C/C(C/C(C)=C1/SC(=S)NC1=O)=C1\SC(=S)NC1=O,,21.3 µM (active),
CC(=O)NC(CCS(C)(=O)=O)C(=O)Nc1cccc(C)c1C (configuration not stated),-3.67% [at 114 µM],,
Nc1ccc(-c2c3ccc(=O)cc-3oc3cc(O)ccc23)c(C(=O)O)c1,274% [at 114 µM],,
COc1ccc(C(=O)N2CCc3cc(OC)c(OC)cc3C2c2ccc(OC)c(OC)c2)cc1 (configuration not stated),-7.86%,,
Cc1ccc2c(c1)CCCN2C(=O)c1cc(C)c(C)s1,,,inactive [at 12.7 µM]
COc1ccc([N+](=O)[O-])cc1NC(=S)Nc1ccccc1,117% [at 114 µM],,
O=C(c1ccc2c(c1)N(Cc1ccccc1)CCS2)N1CCCCC1,-1.91% [at 114 µM],,
Cc1nc(Cl)sc1C(=O)NC(C)c1ccc(Cl)cc1 (configuration not stated),13.1% [at 114 µM],,
Cc1cccc(CN2[C@@H](CC(C)C)COCCS2(=O)=O)c1,,,inactive
CN(CC(=O)O)c1ccc(/C=C/c2ccnc3ccccc23)cc1,,55.5 µM (active),
C=CCc1cc(/C=C/c2nc(O)c([N+](=O)[O-])c(=O)[nH]2)cc(OC)c1O,-13% [at 114 µM],,
CO/N=C/c1ccc(Sc2ccccc2)c([N+](=O)[O-])c1,-9.48%,,
CCN(CC)c1ccc2cc(-c3nnc(Nc4ccc(C)cc4)s3)c(=O)oc2c1,,5.36 µM (active),
CNC(=O)NC(=O)C(NC1CCCc2ccccc21)c1ccccc1 (configuration not stated),,47.8 µM (active),
CN1CCN(CCC(=O)Nc2ccc(Cl)cc2)CC1,-10.1%,,

Compound,"activity change, negative = inhibition",Potency,outcome
COc1cnc(-c2ccccn2)nc1Oc1c(C)cccc1C,42.1% [at 114 µM],,
O=c1ccc(-c2ccccc2)nn1Cc1c(F)cccc1Cl,-21%,,
Cn1c(N)c(C(=O)COC(=O)COc2ccccc2C#N)c(=O)n(C)c1=O,3.16%,,
O=c1oc2cc(O)ccc2cc1-c1nc2ccccc2o1,,84.9 µM (active),
CCn1c2ccccc2c2nnc(SCC(=O)N(C)C3CCS(=O)(=O)C3)nc21 (configuration not stated),5.36%,,
COc1cccc(CC(=O)Nc2ccc(S(=O)(=O)Nc3nccs3)cc2)c1,-40.8%,,
O=C(c1ccco1)N(CCC(c1ccccc1)c1ccco1)Cc1ccco1 (configuration not stated),-26.3% [at 114 µM],,
CN(C)CCNC(=O)c1cccc(-c2cnc3c(NC=O)cc(-c4cccc(C(F)(F)F)c4)cn23)c1,,,inactive
Cc1ccc2nc(NC(=O)CSc3ncnc4c3oc3ccccc34)sc2c1,-6.5% [at 114 µM],,
O=C1NC(=O)C2(N1)C(=O)c1cccc3cccc2c13 (configuration not stated),,47.8 µM (active),
O=C(NC1CCC(O)CC1)c1cccc2cccnc12 (configuration not stated),-11.5% [at 114 µM],,
Nc1nnc(-c2cccc(F)c2)s1,-13.2% [at 114 µM],,
C1=Cc2ccccc2/C1=C\c1ccc2c(c1)OCO2,-24.1% [at 114 µM],,
COc1cc(/C=C2\SC(=S)N(NS(=O)(=O)c3ccc(C)cc3)C2=O)cc(OC)c1OC,,33.8 µM (active),
Oc1ccc(-c2c(-c3ccsc3)sc3ccccc23)cc1,-13%,,
O=C(CC[C@H]1O[C@@H](n2ccc(=O)[nH]c2=O)[C@H](O)[C@@H]1O)NCc1cccc2ccccc12,-1.46% [at 114 µM],,
CSc1nc(N2CCOCC2)c2c3c(sc2n1)CCCC3,,,inactive
CN1CCN(C(CNC(=O)c2ccc(Br)o2)c2ccc(F)cc2)CC1 (configuration not stated),,1.69 µM (active),
